# Experiments:
# Experiment in all cases: PBM binding z-score (relative to random genomic background probes); higher = stronger binding; sequences stand for … in GC…GCGATTGACAGCGTAGAATGAAGG
# [1] = system: RARb homodimer (NR concentration 270 nM)
# In short: (§1)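 Ligand-free nuclear receptor dimers were applied to custom Agilent 4×180K protein-binding microarrays whose double-stranded probes carried direct-repeat seeds, single-nucleotide variants, half-site ablations and random human genomic background sequences in 34-nt variable regions. Incubation lasted 1 h. Binding z-scores were computed against the random background probes from regression-normalized fluorescence.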
# [2] = system: RARg:RXRa (NR concentration 270 nM, RXRa partner concentration 90 nM)
# In short: as §1
# [3] = system: RARg homodimer (NR concentration 270 nM)
# In short: as §1
# [4] = system: RXRa DBDmut IVT, anti-RXR (DBD mutation: RXRa K156A/R161A, NR concentration 90 nM)
# In short: as §1
# [5] = system: RXRa homodimer (NR concentration 180 nM)
# In short: as §1
# [6] = system: THRa:RXRa (NR concentration 90 nM, RXRa partner concentration 90 nM)
# In short: as §1
# [7] = system: THRa homodimer (NR concentration 90 nM)
# In short: as §1
# [8] = system: VDR homodimer (NR concentration 270 nM)
# In short: as §1
Sequence,PBM binding z-score [1],PBM binding z-score [2],PBM binding z-score [3],PBM binding z-score [4],PBM binding z-score [5],PBM binding z-score [6],PBM binding z-score [7],PBM binding z-score [8]
ATCGATAGGTCGTGAGGTGAGTATACAGAAAGGC,1.39,2.16,1.84,0.0211,2.15,2.47,1.33,0.361
AGAATCAGGTTATTAAGATCAGGGAATTGCGGTC,0.785,0.291,0.541,0.627,0.596,1.21,0.84,0.616
GCAGACAGGTGTAACGCAGGTAACTCAGGGTGGC,-0.771,-0.375,-0.631,-0.861,-0.21,0.816,-0.935,-0.598
TCATAAAGGTAAACAGGTGAAAGTCCGTAAGTTA,1.37,1.34,0.882,1.53,1.74,1.22,0.368,0.647
AGAATGAGGTTATTAAGCTCAGGGAATTGCGGTC,0.163,0.737,0.334,2,1.6,1.99,0.104,0.783
GCTTGTAGGTCAAGGTTAAGAAAGACTAAGCTAA,3.22,4.98,5.18,1.26,4.8,2.91,0.735,0.622
TTACCAAGGTAAAGGTCGTTGATCCCTCTGTAGA,2.13,1.95,1.08,0.533,2.7,2.48,0.667,1.55
CCTATTAGTTGACCACAAGGGCAACCGAAGCTCG,1.95,1.15,1.01,0.553,0.829,1.23,0.878,1.01
ATATGTAGGTTAAGGGTCATTCAGGTTGGTTCGC,4.16,4.91,3.76,2.37,6.65,3.68,2.05,4.42
TCTTTTAGATCAACAGGAGGTTAAGAAAGATCGA,0.623,1.24,0.914,1.31,1.48,1.08,-0.0396,-0.0983
GTACCAAGGTGACTAGGTCGTTGATGAGTAGGCG,0.945,0.955,0.808,-0.648,0.837,1.87,0.333,0.099
TAGCGTAGGTCATGGGCCAGTATACCACGCGAAC,2.74,4.61,4.67,-0.189,4.73,2.38,-0.142,0.0635
CGACCGAGGGCATGAGTTGATAGCAAATGCCGAT,0.812,1.35,1.89,1.81,0.547,1.01,-0.126,1.48
TCTGCTAGCTCAGTTGGTCAGCTAACGAGCTGCC,-1.04,-0.955,-0.903,-0.192,-1.34,-1.6,-1.25,-1.56
